sPLA2-III inh: Inhibits HGIII-sPLA2 liposome hydrolysis, primary screen; Q9NZ20; inhibition, % at 12.2 µM; QFRET BODIPY PC-A2 liposome hydrolysis, fluorescence; 370,000 tested, 0.56% active;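 active means inhibition above mean plus 3 SD of compounds lying within the high and low control bounds, cut at about 19% in these data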;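 further: 0% = median of test compound wells and 100% = no enzyme DMSO wells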
Target sequence (Q9NZ20 whole entry, looked up): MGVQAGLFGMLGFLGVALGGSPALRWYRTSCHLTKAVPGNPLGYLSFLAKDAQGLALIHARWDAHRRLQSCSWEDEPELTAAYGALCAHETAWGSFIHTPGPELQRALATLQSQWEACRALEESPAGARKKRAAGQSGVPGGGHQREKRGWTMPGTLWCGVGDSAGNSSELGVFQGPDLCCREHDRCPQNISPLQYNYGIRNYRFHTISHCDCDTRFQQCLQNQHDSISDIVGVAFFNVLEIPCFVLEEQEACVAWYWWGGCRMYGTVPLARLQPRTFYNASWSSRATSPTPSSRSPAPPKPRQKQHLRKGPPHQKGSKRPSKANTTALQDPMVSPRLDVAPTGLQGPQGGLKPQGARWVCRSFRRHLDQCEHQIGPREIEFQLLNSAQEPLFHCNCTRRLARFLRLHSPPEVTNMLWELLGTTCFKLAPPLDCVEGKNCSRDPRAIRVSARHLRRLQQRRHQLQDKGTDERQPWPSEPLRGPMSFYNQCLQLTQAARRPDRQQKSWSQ
MsrA inhibitor: bovine MsrA inhibition | purified bovine MsrA, absorbance read-out | inhibition, % at 15.5 µM | 360,000 tested, 0.75% active; in the data active means inhibition above about 4.5%;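 further: 0% = vehicle wells with enzyme and 100% = reference inhibitor wells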
rCAG RNA binder: r(CAG) repeat RNA binding; TO-PRO-1 dye displacement fluorescence; inhibition, % at 3 µM; 370,000 tested, 1.3% active; AID 651821;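 active means inhibition above the plate cutoff, the mean of all test compounds on that plate plus 3 SD, cut at about 35% in these data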;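 further: 0% = DMSO alone and 100% = 100 µM mitoxantrone as full dye displacement; higher means more dye released from RNA so lower well fluorescence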
PG9 Ab binder: PG9 antibody binding by small molecule; TR-FRET gp120-PG9 antibody binding; inhibition, % at 6.7 µM; 360,000 tested, 0.43% active; in the data active means inhibition above about 8.5%
bovine MsrA act: bovine methionine sulfoxide reductase A activation. 360,000 tested, 0.3% active. activation, % at 10.6 µM. AID 602163. purified bovine MsrA, absorbance read-out; in the data active means activation above about 7.5%;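 further: 0% = vehicle and 100% = reference activator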
hGIII sPLA2 conf: human GIII-sPLA2 inhibition, confirmation; shares compounds with sPLA2-III inh; recombinant hGIII-sPLA2, BODIPY PC-A2 QFRET fluorescence; inhibition, % at 12.2 µM; 2,000 tested, 34% active; AID 743280;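 active means mean inhibition across triplicates above the hit cutoff set in the earlier primary screen, cut at about 19% in these data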;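 further: 0% = enzyme with DMSO and 100% = DMSO wells lacking enzyme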
535nm interf: optically interferes with 535nm fluorescence in sPLA2 counter-screen; AID 743282; inhibition, % at 12.2 µM; BODIPY FL product fluorescence interference, QFRET; shares compounds with sPLA2-III inh; 2,000 tested, 8.5% active;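 active means average inhibition above the solvent-only control mean plus 3 SD, cut at about 6% in these data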;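 further: 0% = DMSO with substrate plus product and 100% = DMSO with substrate alone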
BODIPY interf DR: counter-screen for HGIII-sPLA2 inhibitors: 535nm fluorescence interference, dose response | shares compounds with sPLA2-III inh | BODIPY FL product fluorescence interference, cell-free | IC50, µM | 240 tested, under 10 active | AID 743455;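 active means IC50 at or below 10 µM; inactive means IC50 above 10 µM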
An asterisk follows results filed as active; . = no result shown. The list is not random: actives were taken first. Their share in the collection is about 3.2%.

SMILES	sPLA2-III inh	MsrA inhibitor	rCAG RNA binder	PG9 Ab binder	bovine MsrA act	hGIII sPLA2 conf	535nm interf	others
O=C(CNC(=S)N(Cc1ccccc1)Cc1cccnc1)NC1CCCC1	22.8*	-0.1	-8.4	1.5	-13.3	3.9	-15.9
C[C@@H]1ON(C)[C@H]2C[C@H]3c4cc(-c5ccc(F)cc5)ccc4CCN3C[C@@H]12	2.1	-0.8	2.8	-2.3	.	.	.
Fc1ccc(-n2c(-c3cc(C4CC4)[nH]n3)n[nH]c2=S)cc1Cl	27.6*	1.0	3.0	2.7	-5.2	23.5*	0.5
O=C(CNc1ccc2ccccc2c1)N/N=C/c1ccncc1	19.8*	0.5	15.1	0.3	-1.2	12.3	-5.5
Cc1cc(C)c2sc(NNC(=O)C3COc4ccccc4O3)nc2c1 (stereo not given)	28.2*	-0.4	8.6	-0.8	-1.1	31.2*	1.0	BODIPY interf DR=>122
C=CCN1[C@@H](CC(C)C)COc2cccc(F)c2S1(=O)=O	5.5	.	-0.2	.	.	.	.
Cc1ccccc1/C=C/c1cccc[n+]1C	8.3	2.0	-2.2	-1.5	1.0	.	.
CCOC(=O)c1ccc(N2CCN(c3ccccc3F)CC2)c(NC(=O)Nc2cccc(OC)c2)c1	21.4*	0.8	14.1	-1.3	-6.8	-9.8	-16.3
CCCCCOc1ccc(Br)cc1CSC(=N)N	28.7*	-0.9	10.2	-1.5	4.6	21.4*	-28.9
CC1(C)Cc2c(cnn2-c2ccc(F)cc2)C(NC(=O)c2cnccn2)C1 (stereo not given)	2.0	-0.4	-6.3	-3.7	-5.5	.	.
COc1cc(/C=C(\CC(=O)O)c2nc3ccccc3s2)cc(OC)c1O	-10.1	3.8	13.8	-2.5	-5.0	.	.
O=C(N/N=C/c1ccc(Cl)cc1)c1n[nH]c2c1CCCC2	21.3*	-0.4	-2.1	-1.1	-4.0	-2.3	-5.1
CCOc1cc(C(=O)NCCN2C(=O)S/C(=C\c3cccnc3)C2=O)cc(OCC)c1OCC	-2.5	0.1	-0.7	-3.7	-2.2	.	.
COCCCNC(=O)C[C@@H]1C(=O)N(CCc2ccc(Cl)cc2)C2=CCCCC[C@]21C(=O)OC	5.4	.	5.6	.	.	.	.
Cc1ccc(-n2c(=O)c3sccc3n(CC(=O)NCc3ccco3)c2=O)cc1	-3.1	-0.8	5.8	-2.4	-8.7	.	.
CCOC(=O)c1cc(OC(C)=O)c2ccc(OC)c(OC)c2c1	-4.2	0.4	-0.7	0.8	0.1	.	.
CCCc1cc(C(=O)NNC(=S)NCC2CCCO2)cs1 (stereo not given)	22.6*	2.4	-3.4	-0.4	-1.7	11.7	3.1
COc1cccc(/C=C2/SC(=S)N(CC(=O)NNC(=O)c3ccccc3O)C2=O)c1	22.8*	0.9	16.6	1.9	-1.3	21.5*	-8.1
Cc1ccc2c(c1)c(C)c(C)n2CC(O)CN1CCCCC1C (stereo not given)	21.8*	-0.2	4.3	-2.7	1.9	20.0*	-18.5
COC(=O)[C@]12C[C@H](CC(=O)NCCCCc3ccccc3)C(=O)N(Cc3ccco3)C1=C[C@H](C1CCCC1)O[C@@H]2C	-21.4	.	3.4	.	.	.	.
CCc1ccc(/C=C/C(=O)NC2=NCCS2)cc1	9.4	.	.	.	.	.	.
COc1ccc(-c2c(Cc3ccccc3)nc(NC(=O)c3ccccc3)n2C)cc1	19.4*	.	6.5	.	.	10.9	-7.3
O=C(NCC1CCCO1)C(=O)NCC(c1ccco1)N1CCN(c2ccc(F)cc2)CC1 (stereo not given)	21.5*	-0.4	-9.3	-2.4	-4.1	3.0	-17.7
CCC(CO)Nc1cccc2c1S(=O)(=O)N(Cc1cn(Cc3ccc(F)cc3)nn1)Cc1ccccc1O2 (stereo not given)	-17.4	.	5.5	.	.	.	.
CCOc1ccc(-n2c(SCC(=O)c3ccc4ccccc4c3)nnc2-c2ccco2)cc1	-11.6	.	21.2	.	.	.	.
SMILES	sPLA2-III inh	MsrA inhibitor	rCAG RNA binder	PG9 Ab binder	bovine MsrA act	hGIII sPLA2 conf	535nm interf	others
COc1cc(NC(=O)NC2CCCCN(Cc3cccc(Cl)c3)C2=O)cc(OC)c1 (stereo not given)	2.7	.	2.2	.	.	.	.
CCN(CC)S(=O)(=O)c1ccc(Cl)c(NC(=O)COc2ccc3c(C)cc(=O)oc3c2)c1	20.6*	0.7	-1.2	-0.4	-7.6	-2.0	-11.7
Cc1ccc(C)c(-n2cc[nH]c2=S)c1	19.6*	0.4	-1.4	-0.3	-1.3	8.2	-4.5
Cc1c(NS(=O)(=O)c2ccc3c(c2)OCCO3)cccc1-c1nc2cccnc2s1	-19.9	-0.8	10.8	0.0	-5.0	.	.
CC(C)C(NC(=O)[C@H](Cc1ccc(O)cc1)NC(=O)OC(C)(C)C)P(=O)(O)OC(Cc1ccccc1)C(=O)O (stereo not given in full)	6.1	.	.	.	.	.	.
O=C(Nc1ccc2c(c1)OCO2)OC1CCC12CCCCC2 (stereo not given)	2.4	.	4.3	.	.	.	.
CCn1c(CSCc2ccc(C)cc2)n[nH]c1=S	29.9*	0.9	-4.4	1.1	-1.6	25.0*	2.5
CCOc1cc(/C=N/NC(=O)c2ccncc2)ccc1OS(C)(=O)=O	0.6	1.6	-1.7	-0.8	-6.2	.	.
COc1ccc2cc(C(=O)N/N=C/c3sc4ccccc4c3O)ccc2c1	20.8*	1.7	33.5	-6.6	-5.4	-27.8	-32.9
COc1ccc(-c2nc3ccccc3[nH]2)cc1	-0.6	1.7	-0.1	-1.7	-7.7	.	.
CC(C)(C)C(=O)C[n+]1ccc(C(N)=O)cc1	25.6*	-0.6	-0.7	-0.6	0.3	0.1	-2.9
O=C(NNC(=S)Nc1ccc(Br)cc1)c1cccnc1	19.3*	2.0	2.0	-1.6	-0.9	30.6*	-1.1	BODIPY interf DR=>122
COc1ccc(-c2sc3ccccc3c2/C=C/c2ccc(N)cc2)cc1	21.6*	3.0	7.1	-0.1	-5.3	28.1*	13.2*
COc1ccc(NC(=O)NNC(=O)c2ccc3ccccc3c2O)c(OC)c1	31.6*	-0.1	24.7	-0.1	-3.9	34.0*	4.7	BODIPY interf DR=>122
COc1ccc(Br)cc1CSC(=N)N	32.9*	-1.6	0.1	0.1	-1.6	18.1	-4.9
COc1ccc(OC)c2sc(NNC(=O)C3COc4ccccc4O3)nc12 (stereo not given)	21.4*	2.9	2.9	1.6	-1.4	15.2	-1.8
CCCCn1c(-c2csc(CC)c2)n[nH]c1=S	19.8*	0.2	-1.6	-1.9	-2.4	24.9*	-1.9
COc1ccccc1NC(=O)Cn1c(C)cc(=O)c2cccc(OC)c21	-2.4	-0.5	-2.2	-2.2	-2.8	.	.
NC(=S)NN=C(c1ccccc1)c1ccccc1	19.2*	0.6	2.8	1.1	-3.1	22.0*	-3.7
Cn1c(=O)c2[nH]c(=S)n(Cc3ccccc3)c2n(C)c1=O	23.0*	1.4	0.2	-1.7	-0.6	7.5	1.2
Cc1cccc(CN(C)C[C@H]2OCc3cnnn3CCCC(=O)N([C@H](C)CO)C[C@@H]2C)c1	0.0	0.2	-0.2	0.1	-3.7	.	.

Assay outcomes deposited in PubChem BioAssay by The Scripps Research Institute Molecular Screening Center.
